# From paper PMC7862700, “An all-to-all approach to the identification of sequence-specific readers for epigenetic DNA modifications on cytosine”
# Tests used:
# Experiment in all cases: DAPPL (digital affinity profiling via proximity ligation, sequencing); 10 mM Tris-HCl pH 7.5, 50 mM NaCl, 1 mM DTT, 4% glycerol, room temperature, 30 min; GST-TFs on glutathione beads, 16-mer random dsDNA library, 0.1% formaldehyde crosslink after washing; high values mean tight binding
# [1] = target: T1, FEV (Homo sapiens, UniProt Q99581 1-238); conditions: protein: recombinant; tags: N-terminal GST; dsDNA, one strand shown
# T1 sequence: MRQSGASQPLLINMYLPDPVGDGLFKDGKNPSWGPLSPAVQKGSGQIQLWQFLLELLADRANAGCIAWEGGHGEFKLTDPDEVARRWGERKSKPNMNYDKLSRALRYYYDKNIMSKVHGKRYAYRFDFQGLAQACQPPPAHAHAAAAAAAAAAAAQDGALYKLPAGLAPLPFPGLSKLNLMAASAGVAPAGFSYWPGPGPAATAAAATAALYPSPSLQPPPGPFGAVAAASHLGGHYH
# Procedure, shortened: (§1)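 Binding signal is defined as a hexamer's read frequency for one factor over its frequency for the tag-only sample. To obtain reads, GST-fused human transcription factors were expressed in yeast, captured on glutathione beads, barcoded with DNA and pooled with that sample. Pools met 200 nmole of a 16-mer random double-stranded DNA library in Tris/NaCl/DTT/glycerol buffer for 30 min at room temperature before washing, 0.1% formaldehyde crosslinking, proximity ligation (BsaI/T4 ligase, 1 h, 37 °C), PCR and Illumina NextSeq500 sequencing.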
# [2] = target: ETV5 (Homo sapiens, UniProt P41161 1-510); conditions: protein: recombinant; tags: N-terminal GST; dsDNA, one strand shown
# Procedure, shortened: as §1
# [3] = target: HSF1 (Homo sapiens, UniProt Q00613 1-529); conditions: protein: recombinant; tags: N-terminal GST; chain copies: 3; dsDNA, one strand shown
# Procedure, shortened: as §1
# [4] = target: T2, SPIC (Homo sapiens, UniProt Q8N5J4 1-248); conditions: protein: recombinant; tags: N-terminal GST; dsDNA, one strand shown
# T2 sequence: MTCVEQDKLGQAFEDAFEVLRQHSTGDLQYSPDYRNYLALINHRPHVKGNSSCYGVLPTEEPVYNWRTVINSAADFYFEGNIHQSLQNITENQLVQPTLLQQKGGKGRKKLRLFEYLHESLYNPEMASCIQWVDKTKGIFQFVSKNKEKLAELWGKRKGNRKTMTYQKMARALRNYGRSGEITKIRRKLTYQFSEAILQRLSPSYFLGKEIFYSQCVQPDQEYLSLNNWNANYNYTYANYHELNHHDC
# Procedure, shortened: as §1
# [5] = target: ELF4 (Homo sapiens, UniProt Q99607 1-663); conditions: protein: recombinant; tags: N-terminal GST; dsDNA, one strand shown
# Procedure, shortened: as §1
# [6] = target: T3, ELK4 (Homo sapiens, UniProt P28324-2 1-405); conditions: protein: recombinant; tags: N-terminal GST; dsDNA, one strand shown
# T3 sequence: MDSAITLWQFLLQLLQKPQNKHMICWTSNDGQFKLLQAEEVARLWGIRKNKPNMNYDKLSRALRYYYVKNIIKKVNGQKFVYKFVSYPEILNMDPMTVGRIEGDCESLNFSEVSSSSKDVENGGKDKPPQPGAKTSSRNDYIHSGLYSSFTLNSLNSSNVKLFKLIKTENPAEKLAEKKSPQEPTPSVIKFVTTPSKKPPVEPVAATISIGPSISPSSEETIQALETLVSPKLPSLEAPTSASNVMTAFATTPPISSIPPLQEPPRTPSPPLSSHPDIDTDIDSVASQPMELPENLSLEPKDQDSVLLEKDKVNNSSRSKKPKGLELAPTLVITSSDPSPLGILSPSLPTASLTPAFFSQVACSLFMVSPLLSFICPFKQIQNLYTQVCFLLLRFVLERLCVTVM
# Procedure, shortened: as §1
# [7] = target: T4, ETV2 (Homo sapiens, UniProt O00321 1-342); conditions: protein: recombinant; tags: N-terminal GST; dsDNA, one strand shown
# T4 sequence: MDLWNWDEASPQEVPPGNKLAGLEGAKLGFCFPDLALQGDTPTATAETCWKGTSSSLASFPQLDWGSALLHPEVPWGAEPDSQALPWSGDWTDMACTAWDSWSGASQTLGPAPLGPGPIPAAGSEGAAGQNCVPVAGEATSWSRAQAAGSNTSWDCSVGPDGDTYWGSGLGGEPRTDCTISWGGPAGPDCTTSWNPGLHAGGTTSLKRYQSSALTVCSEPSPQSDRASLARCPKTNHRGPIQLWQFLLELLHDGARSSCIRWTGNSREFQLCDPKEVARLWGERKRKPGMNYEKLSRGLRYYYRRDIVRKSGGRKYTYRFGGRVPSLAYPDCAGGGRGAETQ
# Procedure, shortened: as §1
# [8] = target: T5, ELF3 (Homo sapiens, UniProt P78545 1-371); conditions: protein: recombinant; tags: N-terminal GST; dsDNA, one strand shown
# T5 sequence: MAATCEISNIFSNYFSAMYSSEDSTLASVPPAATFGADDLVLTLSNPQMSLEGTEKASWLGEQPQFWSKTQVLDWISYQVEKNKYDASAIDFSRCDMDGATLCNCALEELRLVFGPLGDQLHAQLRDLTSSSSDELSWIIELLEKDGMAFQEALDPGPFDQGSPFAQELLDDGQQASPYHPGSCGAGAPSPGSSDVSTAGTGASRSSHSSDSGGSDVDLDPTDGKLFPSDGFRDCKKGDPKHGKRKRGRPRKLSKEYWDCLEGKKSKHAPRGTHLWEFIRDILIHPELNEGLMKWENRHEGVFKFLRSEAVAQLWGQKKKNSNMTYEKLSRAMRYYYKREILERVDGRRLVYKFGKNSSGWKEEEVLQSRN
# Procedure, shortened: as §1
# [9] = target: CRX (Homo sapiens, UniProt O43186 1-299); conditions: protein: recombinant; tags: N-terminal GST; dsDNA, one strand shown
# Procedure, shortened: as §1
# [10] = target: ETV1 (Homo sapiens, UniProt P50549 1-477); conditions: protein: recombinant; tags: N-terminal GST; dsDNA, one strand shown
# Procedure, shortened: as §1
# [11] = target: T6, ERF (Homo sapiens, UniProt P50548 1-548); conditions: protein: recombinant; tags: N-terminal GST; dsDNA, one strand shown
# T6 sequence: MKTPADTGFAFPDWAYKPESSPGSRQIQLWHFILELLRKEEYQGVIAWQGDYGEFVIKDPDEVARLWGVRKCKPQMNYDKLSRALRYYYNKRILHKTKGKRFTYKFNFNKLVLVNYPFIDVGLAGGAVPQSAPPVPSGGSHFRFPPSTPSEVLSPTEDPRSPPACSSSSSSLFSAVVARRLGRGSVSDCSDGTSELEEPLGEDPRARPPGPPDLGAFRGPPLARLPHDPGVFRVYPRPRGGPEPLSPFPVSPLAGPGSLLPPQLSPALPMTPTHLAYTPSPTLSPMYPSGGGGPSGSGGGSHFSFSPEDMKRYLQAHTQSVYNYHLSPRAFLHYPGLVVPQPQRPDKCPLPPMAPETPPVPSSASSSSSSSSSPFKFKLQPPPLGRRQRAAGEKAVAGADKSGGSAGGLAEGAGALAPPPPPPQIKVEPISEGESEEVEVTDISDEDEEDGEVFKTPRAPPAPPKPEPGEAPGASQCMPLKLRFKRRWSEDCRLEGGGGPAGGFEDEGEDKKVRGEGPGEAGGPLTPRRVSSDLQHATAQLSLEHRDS
# Procedure, shortened: as §1
# [12] = target: T7, ETV3L (Homo sapiens, UniProt Q6ZN32 1-361); conditions: protein: recombinant; tags: N-terminal GST; dsDNA, one strand shown
# T7 sequence: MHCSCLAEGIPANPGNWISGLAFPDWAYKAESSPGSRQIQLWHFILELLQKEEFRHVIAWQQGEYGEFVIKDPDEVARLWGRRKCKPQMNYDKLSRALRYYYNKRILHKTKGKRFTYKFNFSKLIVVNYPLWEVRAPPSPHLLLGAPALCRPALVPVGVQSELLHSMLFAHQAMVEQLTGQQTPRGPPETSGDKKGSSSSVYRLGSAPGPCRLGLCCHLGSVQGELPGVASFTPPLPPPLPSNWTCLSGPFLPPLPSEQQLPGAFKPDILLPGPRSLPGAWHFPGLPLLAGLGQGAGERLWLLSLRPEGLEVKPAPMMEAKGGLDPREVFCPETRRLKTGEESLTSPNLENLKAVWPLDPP
# Procedure, shortened: as §1
# [13] = target: T8, ETS2 (Homo sapiens, UniProt P15036 1-469); conditions: protein: recombinant; tags: N-terminal GST; dsDNA, one strand shown
# T8 sequence: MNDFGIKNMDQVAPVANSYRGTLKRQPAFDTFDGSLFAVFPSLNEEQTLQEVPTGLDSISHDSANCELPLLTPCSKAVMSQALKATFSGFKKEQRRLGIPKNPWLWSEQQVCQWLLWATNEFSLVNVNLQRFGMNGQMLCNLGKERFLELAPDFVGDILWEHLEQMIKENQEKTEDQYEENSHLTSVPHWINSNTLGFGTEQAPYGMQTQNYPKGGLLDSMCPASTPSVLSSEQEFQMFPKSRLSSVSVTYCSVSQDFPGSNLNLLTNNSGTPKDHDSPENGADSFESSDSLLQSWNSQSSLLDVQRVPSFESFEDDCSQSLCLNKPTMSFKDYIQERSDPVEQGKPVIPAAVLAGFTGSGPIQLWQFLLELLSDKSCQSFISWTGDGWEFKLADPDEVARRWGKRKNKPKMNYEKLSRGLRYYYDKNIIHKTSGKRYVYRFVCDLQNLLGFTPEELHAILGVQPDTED
# Procedure, shortened: as §1
# [14] = target: T9, SPDEF (Homo sapiens, UniProt O95238 1-335); conditions: protein: recombinant; tags: N-terminal GST; dsDNA, one strand shown
# T9 sequence: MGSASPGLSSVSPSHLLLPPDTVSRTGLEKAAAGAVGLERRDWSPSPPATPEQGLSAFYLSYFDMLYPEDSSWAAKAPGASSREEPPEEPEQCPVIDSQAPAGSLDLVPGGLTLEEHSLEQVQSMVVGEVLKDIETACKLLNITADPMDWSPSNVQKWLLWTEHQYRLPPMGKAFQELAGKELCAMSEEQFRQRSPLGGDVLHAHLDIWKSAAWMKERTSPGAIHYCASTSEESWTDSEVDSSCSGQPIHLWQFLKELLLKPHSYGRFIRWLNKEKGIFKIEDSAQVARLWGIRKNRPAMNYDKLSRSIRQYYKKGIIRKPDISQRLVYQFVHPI
# Procedure, shortened: as §1
# [15] = target: T10, ETV7 (Homo sapiens, UniProt Q9Y603 1-341); conditions: protein: recombinant; tags: N-terminal GST; dsDNA, one strand shown
# T10 sequence: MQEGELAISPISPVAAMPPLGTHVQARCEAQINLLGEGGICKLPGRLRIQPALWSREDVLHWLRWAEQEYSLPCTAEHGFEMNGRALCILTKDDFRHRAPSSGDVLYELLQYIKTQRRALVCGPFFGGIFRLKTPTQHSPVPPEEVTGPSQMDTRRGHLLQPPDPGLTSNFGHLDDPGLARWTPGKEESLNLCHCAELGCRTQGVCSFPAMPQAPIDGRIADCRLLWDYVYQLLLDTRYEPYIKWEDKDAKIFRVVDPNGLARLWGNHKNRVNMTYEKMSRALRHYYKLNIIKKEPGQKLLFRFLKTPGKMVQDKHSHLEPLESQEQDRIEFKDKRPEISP
# Procedure, shortened: as §1
# [16] = target: T11, ELF5 (Homo sapiens, UniProt Q9UKW6-2 1-255); conditions: protein: recombinant; tags: N-terminal GST; dsDNA, one strand shown
# T11 sequence: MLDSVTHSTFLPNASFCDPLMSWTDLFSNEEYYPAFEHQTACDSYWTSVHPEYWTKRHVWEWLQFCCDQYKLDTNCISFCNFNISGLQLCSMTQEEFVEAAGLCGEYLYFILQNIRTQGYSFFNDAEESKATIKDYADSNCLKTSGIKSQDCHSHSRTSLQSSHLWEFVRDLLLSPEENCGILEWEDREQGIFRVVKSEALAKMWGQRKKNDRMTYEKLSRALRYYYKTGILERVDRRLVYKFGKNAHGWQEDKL
# Procedure, shortened: as §1
# [17] = target: T12, ETV3 (Homo sapiens, UniProt P41162-2 1-143); conditions: protein: recombinant; tags: N-terminal GST; dsDNA, one strand shown
# T12 sequence: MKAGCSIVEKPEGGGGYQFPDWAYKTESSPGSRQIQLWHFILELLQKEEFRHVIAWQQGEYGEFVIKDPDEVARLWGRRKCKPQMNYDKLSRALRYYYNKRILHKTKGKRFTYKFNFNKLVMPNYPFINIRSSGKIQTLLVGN
# Procedure, shortened: as §1
# [18] = target: ETV6 (Homo sapiens, UniProt P41212 1-452); conditions: protein: recombinant; tags: N-terminal GST; dsDNA, one strand shown
# Procedure, shortened: as §1
# Sequence of CRX (O43186 whole entry): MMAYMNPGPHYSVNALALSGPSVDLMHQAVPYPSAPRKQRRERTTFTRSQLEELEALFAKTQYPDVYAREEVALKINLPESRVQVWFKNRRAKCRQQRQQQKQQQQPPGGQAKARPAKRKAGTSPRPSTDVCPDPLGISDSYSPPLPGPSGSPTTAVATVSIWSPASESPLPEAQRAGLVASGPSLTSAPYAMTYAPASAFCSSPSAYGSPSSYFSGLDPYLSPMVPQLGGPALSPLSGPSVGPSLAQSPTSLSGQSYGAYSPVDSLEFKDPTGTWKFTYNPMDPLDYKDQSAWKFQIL
# Sequence of HSF1 (Q00613 whole entry): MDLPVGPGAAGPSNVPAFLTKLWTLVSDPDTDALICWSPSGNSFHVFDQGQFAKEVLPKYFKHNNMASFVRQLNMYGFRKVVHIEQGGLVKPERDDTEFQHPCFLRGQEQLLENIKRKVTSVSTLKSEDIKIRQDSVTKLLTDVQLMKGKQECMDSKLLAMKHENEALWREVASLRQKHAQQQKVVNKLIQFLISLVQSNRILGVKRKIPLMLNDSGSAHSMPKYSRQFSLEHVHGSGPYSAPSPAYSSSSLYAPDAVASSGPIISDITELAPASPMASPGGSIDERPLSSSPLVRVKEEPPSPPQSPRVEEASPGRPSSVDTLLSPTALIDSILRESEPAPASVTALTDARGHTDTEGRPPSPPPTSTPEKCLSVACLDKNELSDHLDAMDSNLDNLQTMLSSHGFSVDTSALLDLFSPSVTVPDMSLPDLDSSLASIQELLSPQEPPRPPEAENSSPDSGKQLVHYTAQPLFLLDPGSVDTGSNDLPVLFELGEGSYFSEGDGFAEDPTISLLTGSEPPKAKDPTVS
# Sequence of ETV1 (P50549 whole entry): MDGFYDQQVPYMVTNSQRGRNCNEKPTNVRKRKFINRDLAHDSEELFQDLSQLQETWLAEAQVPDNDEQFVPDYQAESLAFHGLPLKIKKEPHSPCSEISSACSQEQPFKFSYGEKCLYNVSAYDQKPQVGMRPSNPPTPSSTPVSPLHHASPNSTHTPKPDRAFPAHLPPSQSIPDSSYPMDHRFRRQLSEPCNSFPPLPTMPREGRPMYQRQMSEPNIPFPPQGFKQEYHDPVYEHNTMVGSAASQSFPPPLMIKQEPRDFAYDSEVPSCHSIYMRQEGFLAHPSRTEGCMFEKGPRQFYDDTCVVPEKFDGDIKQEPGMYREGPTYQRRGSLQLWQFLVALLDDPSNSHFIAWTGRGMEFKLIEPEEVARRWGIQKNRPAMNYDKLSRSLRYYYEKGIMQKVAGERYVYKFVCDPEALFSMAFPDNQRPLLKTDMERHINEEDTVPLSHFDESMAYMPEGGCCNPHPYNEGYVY
# Sequence of ELF4 (Q99607 whole entry): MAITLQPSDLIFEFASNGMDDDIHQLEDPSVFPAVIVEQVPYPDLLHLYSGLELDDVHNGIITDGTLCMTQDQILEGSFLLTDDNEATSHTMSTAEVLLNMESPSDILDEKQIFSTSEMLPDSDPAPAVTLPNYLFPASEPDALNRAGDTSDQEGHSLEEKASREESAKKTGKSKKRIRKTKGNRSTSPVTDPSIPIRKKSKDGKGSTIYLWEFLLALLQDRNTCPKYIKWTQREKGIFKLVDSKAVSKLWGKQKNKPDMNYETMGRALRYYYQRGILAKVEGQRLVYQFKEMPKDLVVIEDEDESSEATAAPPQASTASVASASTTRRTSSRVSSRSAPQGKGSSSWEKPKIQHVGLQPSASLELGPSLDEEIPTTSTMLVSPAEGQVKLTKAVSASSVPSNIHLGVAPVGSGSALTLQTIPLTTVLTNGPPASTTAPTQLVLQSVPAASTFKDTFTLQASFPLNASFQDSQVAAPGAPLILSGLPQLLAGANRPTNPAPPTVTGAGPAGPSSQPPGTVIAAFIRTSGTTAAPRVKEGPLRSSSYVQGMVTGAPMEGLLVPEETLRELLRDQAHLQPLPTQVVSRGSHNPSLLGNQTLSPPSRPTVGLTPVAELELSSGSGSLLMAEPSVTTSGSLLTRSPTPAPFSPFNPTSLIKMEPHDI
# Sequence of ETV6 (P41212 whole entry): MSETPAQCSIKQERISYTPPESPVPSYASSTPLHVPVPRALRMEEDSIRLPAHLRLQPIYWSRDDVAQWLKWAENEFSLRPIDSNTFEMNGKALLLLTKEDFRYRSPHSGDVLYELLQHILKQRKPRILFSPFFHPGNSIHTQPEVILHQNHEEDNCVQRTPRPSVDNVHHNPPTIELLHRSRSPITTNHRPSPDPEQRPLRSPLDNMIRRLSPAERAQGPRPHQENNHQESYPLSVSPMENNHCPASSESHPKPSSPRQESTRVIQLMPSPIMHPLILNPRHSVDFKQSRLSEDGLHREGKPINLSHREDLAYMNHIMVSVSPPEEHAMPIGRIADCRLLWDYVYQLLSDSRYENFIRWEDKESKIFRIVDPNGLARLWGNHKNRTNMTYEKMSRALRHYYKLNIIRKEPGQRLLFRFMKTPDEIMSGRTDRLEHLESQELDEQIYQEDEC
# Sequence of ETV5 (P41161 whole entry): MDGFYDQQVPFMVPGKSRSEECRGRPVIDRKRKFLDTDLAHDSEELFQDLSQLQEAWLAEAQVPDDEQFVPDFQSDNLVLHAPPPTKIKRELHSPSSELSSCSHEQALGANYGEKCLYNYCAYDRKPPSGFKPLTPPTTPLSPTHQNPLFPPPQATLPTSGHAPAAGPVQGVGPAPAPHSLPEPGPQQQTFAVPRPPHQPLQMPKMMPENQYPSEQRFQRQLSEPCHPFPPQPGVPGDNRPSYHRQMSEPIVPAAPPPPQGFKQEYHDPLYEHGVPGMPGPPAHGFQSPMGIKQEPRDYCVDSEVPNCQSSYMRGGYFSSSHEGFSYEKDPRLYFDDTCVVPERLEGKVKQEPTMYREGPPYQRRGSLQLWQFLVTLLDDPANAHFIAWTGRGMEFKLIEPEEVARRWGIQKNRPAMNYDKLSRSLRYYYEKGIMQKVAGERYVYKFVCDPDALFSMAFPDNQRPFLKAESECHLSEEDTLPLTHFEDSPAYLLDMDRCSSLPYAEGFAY
sequence,measurement,setting,value
GTCTTT,binding signal,[1],"1.14 fold enrichment (6-mer frequency, TF over GST control)"
same,binding signal,[2],"1.22 fold enrichment (6-mer frequency, TF over GST control)"
same,binding signal,[3],"1.22 fold enrichment (6-mer frequency, TF over GST control)"
same,binding signal,[4],"1.26 fold enrichment (6-mer frequency, TF over GST control)"
same,binding signal,[5],"1.22 fold enrichment (6-mer frequency, TF over GST control)"
same,binding signal,[6],"1.21 fold enrichment (6-mer frequency, TF over GST control)"
same,binding signal,[7],"1.12 fold enrichment (6-mer frequency, TF over GST control)"
same,binding signal,[8],"1.27 fold enrichment (6-mer frequency, TF over GST control)"
same,binding signal,[9],"1.24 fold enrichment (6-mer frequency, TF over GST control)"
same,binding signal,[10],"1.13 fold enrichment (6-mer frequency, TF over GST control)"
same,binding signal,[11],"1.27 fold enrichment (6-mer frequency, TF over GST control)"
same,binding signal,[12],"1.27 fold enrichment (6-mer frequency, TF over GST control)"
same,binding signal,[13],"1.26 fold enrichment (6-mer frequency, TF over GST control)"
same,binding signal,[14],"1.17 fold enrichment (6-mer frequency, TF over GST control)"
same,binding signal,[15],"1.28 fold enrichment (6-mer frequency, TF over GST control)"
same,binding signal,[16],"1.31 fold enrichment (6-mer frequency, TF over GST control)"
same,binding signal,[17],"1.26 fold enrichment (6-mer frequency, TF over GST control)"
same,binding signal,[18],"1.24 fold enrichment (6-mer frequency, TF over GST control)"
